# Measured values as given in PubChem BioAssay (EPA / NIEHS).
# Inconclusive results are not listed. Activity calls are given as the source filed them. The calls were made as follows, unless noted: active = hit-call score of the fitted dose curve at least 0.9, where 1 is the maximum; inactive = score below 0.9.
# Columns and labels:
# [1] = read-out: E-selectin (Homo sapiens) (UniProt P16581); assay: BSK_SAg_Eselectin: BioMAP Diversity Plus: SAg Assay for Eselectin Biomarker Activity (AID 2283091); conditions: primary human HUVEC with PBMC; actives raise or lower the signal
# Method in brief: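 HUVEC co-cultured with PBMC, compound dosed then read at 24 h; E-selectin measured by ELISA. Activity fitted bidirectionally against DMSO as negative control and baseline.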
# [2] = read-out: Monokine induced gamma interferon (MIG), CXCL9 (gene 4283); assay: BSK_SAg_MIG: BioMAP Diversity Plus: SAg Assay for Monokine induced gamma interferon (MIG) Biomarker Activity (AID 2283092); conditions: primary human HUVEC with PBMC; actives raise or lower the signal
# Method in brief: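 Measures CXCL9 protein by ELISA in a human vascular primary-cell co-culture (umbilical vein endothelium with PBMC) 24 h after chemical addition. Activity is scored up or down from the DMSO control.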
# [3] = BSK_SAg_PBMCCytotoxicity: PBMC Cytotoxicity Assessment in the BioMAP Diversity Plus: SAg Assay (AID 2283093); conditions: primary human HUVEC with PBMC;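 also: PBMC viability measured as Alamar Blue reduction fluorescence at 546/580 nm; fitted both ways against DMSO so a hit may be loss or gain of signal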;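 as to AC50: PBMC superantigen activated with SEB plus TSST-1 one hour after compound addition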
# Method in brief: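 Alamar Blue reduction (6 h, ex/em 546/580 nm) read after 90 h culture of PBMC pre-dosed 1 h then stimulated with SEB plus TSST-1, 20 ng/mL each. Gain or loss of signal fitted relative to DMSO.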
# [4] = read-out: Interleukin-8 (IL8), CXCL8 (gene 3576); assay: BSK_SAg_IL8: BioMAP Diversity Plus: SAg Assay for Interleukin-8 (IL8) Biomarker Activity (AID 2283094); conditions: primary human HUVEC with PBMC; actives raise or lower the signal
# Method in brief: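 Chemicals were dosed onto a human endothelial–PBMC co-culture, and IL-8 was quantified by ELISA after 24 h. Both increases and decreases were fitted relative to DMSO.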
# [5] = BSK_SAg_Proliferation: Cell Proliferation Assessment in the BioMAP Diversity Plus: SAg Assay (AID 2283095); conditions: primary human HUVEC with PBMC;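 also: relative cell number as total protein by SRB absorbance in sub-confluent culture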
# Method in brief: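 Absorbance of sulforhodamine B at 560 nm reports total protein in a human vascular endothelial/PBMC co-culture after 96 h chemical exposure. Gain or loss of signal is fitted in both directions against DMSO.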
# [6] = BSK_SAg_SRB: Viability Assessment in the BioMAP Diversity Plus: SAg Assay (AID 2283096); conditions: primary human HUVEC with PBMC;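 also: cells read one day after compound addition; hits may be either gain or loss of signal compared with DMSO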
# Method in brief: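 SRB absorbance at 560 nm served as the viability read-out. Cells (HUVEC plus peripheral blood mononuclear cells) were TCA-fixed and stained 24 h post-dosing; activity fitted in both directions against DMSO controls.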
# [7] = target: human CYP19A1, CYP19A1 (gene 1588) (UniProt P11511); assay: NVS_ADME_hCYP19A1: NovaScreen (NVS) CYP450-related Enzyme Activity (ADME) Assay for human CYP19A1 (AID 2283098; active = hit-call score of the fitted dose curve at least 0.9, where 1 is the maximum)
# Method in brief: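 Primary testing was in duplicate at a single 10 uM concentration, with actives followed up in concentration-response series. Fluorescence read-out of recombinant enzyme activity at 0.5 h, cell-free. Acetonitrile was the negative-control baseline.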
# [8] = target: human CYP2A6, CYP2A6 (gene 1548) (UniProt P11509); assay: NVS_ADME_hCYP2A6: NovaScreen (NVS) CYP450-related Enzyme Activity (ADME) Assay for human CYP2A6 (AID 2283099; active = hit-call score of the fitted dose curve at least 0.9, where 1 is the maximum)
# Protocol: NVS_ADME_hCYP2A6 is a biochemical, single-readout assay that uses extracted gene-proteins from insect cells in a cell-free assay. Measurements were taken 0.5 hour after chemical dosing in a 96-well plate.NVS_ADME_hCYP2A6 is one of one assay component(s) measured or calculated from the NVS_ADME_hCYP2A6 assay. It is designed to make measurements of enzyme activity, a form of enzyme reporter, as detected with fluorescence intensity signals by Fluorescence technology.Data from the assay component NVS_ADME_hCYP2A6 was analyzed into 1 assay endpoint. This assay endpoint, NVS_ADME_hCYP2A6, was analyzed in the positive analysis fitting direction relative to Acetonitrile as the negative control and baseline of activity. Using a type of enzyme reporter, loss-of-signal activity can be used to understand changes in the enzymatic activity as they relate to the gene CYP2A6. Furthermore, this assay endpoint can be referred to as a primary readout, because this assay has produced multiple assay endpoints where this one serves a enzymatic activity function. To generalize the intended target to other relatable targets, this assay endpoint is annotated to the cyp intended target family, where the subfamily is xenobiotic metabolism.
# Binding assays used specific radioligands (tritiated, iodinated) with non-radioactive competitive displacement ligands in agonist or antagonist protocols (as indicated) and various reference compounds and inhibitors to titrate specific binding to receptors and transporters. Most enzyme assays (CYPs, kinases, phosphatases, proteases, HDACs) used recombinant protein and specific substrates (fluorescence mostly, some colorimetric and radioactive) and inhibitors, followed by a biochemical separation of substrate and product. All assays for the biochemical HTS were initially run in duplicate at a single concentration (10 uM for CYP450 assays and 25 uM for all others). Assay-chemical combinations meeting a pre-defined threshold (e.g., 30% inhibition and other criteria defined below) were then run in singleton concentration-response format with maximum concentration of 20 uM for CYPs and 50 uM for all others. Each assay was run with positive and negative controls, and concurrent controls on every plate. The follow-up (secondary) screen tested active chemical-pairs in concentration series, as well as a few additional assays not tested in the primary screen, some selected negative inactives, and several cases re-run in the concentration series for confirmatory purposes.
# [9] = target: human CYP2B6, CYP2B6 (gene 1555) (UniProt P20813); assay: NVS_ADME_hCYP2B6: NovaScreen (NVS) CYP450-related Enzyme Activity (ADME) Assay for human CYP2B6 (AID 2283101; active = hit-call score of the fitted dose curve at least 0.9, where 1 is the maximum)
# Method in brief: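 Recombinant protein, specific fluorescent substrate, read at 1 h post-dosing. Primary: single 10 uM, duplicate; follow-up: concentration series. Activity = signal loss vs acetonitrile baseline, with positive and negative controls on every plate.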
# [10] = target: human CYP1A1, CYP1A1 (gene 1543) (UniProt P04798); assay: NVS_ADME_hCYP1A1: NovaScreen (NVS) CYP450-related Enzyme Activity (ADME) Assay for human CYP1A1 (AID 2283100; active = hit-call score of the fitted dose curve at least 0.9, where 1 is the maximum)
# Method in brief: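 Cell-free fluorescence assay of recombinant human CYP1A1 activity with a specific substrate, read 1 h after dosing. Compounds were screened in duplicate at 10 uM, then hits tested in concentration-response up to 20 uM; acetonitrile served as baseline.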
# Chain of human CYP2B6, CYP2B6 (gene 1555) (P20813 whole entry, looked up): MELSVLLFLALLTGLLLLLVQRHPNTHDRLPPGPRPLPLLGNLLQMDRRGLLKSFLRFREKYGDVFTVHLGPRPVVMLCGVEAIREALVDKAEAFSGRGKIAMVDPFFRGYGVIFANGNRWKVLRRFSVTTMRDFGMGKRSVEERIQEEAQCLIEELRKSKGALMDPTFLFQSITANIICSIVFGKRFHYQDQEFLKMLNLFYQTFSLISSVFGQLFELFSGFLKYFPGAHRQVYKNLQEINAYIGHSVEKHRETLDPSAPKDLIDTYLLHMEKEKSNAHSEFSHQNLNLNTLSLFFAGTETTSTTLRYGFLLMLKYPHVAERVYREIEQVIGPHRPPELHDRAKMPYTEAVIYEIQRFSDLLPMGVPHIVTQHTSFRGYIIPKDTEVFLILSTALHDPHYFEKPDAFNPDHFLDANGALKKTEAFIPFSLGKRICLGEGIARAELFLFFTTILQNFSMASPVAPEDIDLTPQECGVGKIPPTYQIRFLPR
# Chain of human CYP19A1, CYP19A1 (gene 1588) (P11511 whole entry, looked up): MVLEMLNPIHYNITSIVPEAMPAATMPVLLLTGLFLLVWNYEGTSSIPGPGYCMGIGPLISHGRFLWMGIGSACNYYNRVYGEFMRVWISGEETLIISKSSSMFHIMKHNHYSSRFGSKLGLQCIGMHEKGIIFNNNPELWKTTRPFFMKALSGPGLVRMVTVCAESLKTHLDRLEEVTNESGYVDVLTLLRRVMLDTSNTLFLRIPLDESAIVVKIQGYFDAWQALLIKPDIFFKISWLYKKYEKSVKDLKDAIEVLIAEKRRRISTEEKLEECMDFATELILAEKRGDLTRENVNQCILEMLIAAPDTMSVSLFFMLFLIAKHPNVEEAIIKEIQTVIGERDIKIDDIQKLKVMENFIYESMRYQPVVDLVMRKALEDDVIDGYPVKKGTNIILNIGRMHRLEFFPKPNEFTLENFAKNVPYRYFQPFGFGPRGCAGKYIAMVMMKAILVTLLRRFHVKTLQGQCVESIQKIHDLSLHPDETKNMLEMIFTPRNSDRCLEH
# Chain of human CYP1A1, CYP1A1 (gene 1543) (P04798 whole entry, looked up): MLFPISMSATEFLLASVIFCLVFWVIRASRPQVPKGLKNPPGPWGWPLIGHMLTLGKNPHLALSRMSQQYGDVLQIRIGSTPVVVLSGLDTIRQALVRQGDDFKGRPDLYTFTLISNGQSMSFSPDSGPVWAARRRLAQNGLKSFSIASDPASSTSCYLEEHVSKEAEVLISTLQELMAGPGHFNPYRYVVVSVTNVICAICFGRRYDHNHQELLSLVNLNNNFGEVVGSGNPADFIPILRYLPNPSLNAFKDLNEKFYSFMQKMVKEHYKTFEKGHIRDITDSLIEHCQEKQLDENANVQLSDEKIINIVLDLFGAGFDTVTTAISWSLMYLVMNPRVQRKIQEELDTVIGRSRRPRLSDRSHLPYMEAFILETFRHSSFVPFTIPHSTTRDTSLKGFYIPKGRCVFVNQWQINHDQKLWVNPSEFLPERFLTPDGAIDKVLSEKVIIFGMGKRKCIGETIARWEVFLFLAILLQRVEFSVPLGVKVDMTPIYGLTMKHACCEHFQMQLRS
# Chain of human CYP2A6, CYP2A6 (gene 1548) (P11509 whole entry, looked up): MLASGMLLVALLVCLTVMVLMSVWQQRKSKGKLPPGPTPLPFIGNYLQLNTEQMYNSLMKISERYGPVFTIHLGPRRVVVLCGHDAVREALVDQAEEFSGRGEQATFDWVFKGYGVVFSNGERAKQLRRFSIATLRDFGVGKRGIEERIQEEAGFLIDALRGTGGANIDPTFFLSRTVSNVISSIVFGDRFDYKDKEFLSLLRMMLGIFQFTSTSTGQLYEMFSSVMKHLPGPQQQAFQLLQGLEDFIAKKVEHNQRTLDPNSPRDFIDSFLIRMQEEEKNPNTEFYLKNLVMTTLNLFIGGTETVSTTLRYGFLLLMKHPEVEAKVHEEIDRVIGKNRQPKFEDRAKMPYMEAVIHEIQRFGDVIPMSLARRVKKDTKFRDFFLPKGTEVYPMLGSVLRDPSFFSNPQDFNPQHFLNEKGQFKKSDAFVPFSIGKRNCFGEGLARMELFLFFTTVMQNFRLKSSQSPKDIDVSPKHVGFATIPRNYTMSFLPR
# Chain of E-selectin (Homo sapiens) (P16581 whole entry, looked up): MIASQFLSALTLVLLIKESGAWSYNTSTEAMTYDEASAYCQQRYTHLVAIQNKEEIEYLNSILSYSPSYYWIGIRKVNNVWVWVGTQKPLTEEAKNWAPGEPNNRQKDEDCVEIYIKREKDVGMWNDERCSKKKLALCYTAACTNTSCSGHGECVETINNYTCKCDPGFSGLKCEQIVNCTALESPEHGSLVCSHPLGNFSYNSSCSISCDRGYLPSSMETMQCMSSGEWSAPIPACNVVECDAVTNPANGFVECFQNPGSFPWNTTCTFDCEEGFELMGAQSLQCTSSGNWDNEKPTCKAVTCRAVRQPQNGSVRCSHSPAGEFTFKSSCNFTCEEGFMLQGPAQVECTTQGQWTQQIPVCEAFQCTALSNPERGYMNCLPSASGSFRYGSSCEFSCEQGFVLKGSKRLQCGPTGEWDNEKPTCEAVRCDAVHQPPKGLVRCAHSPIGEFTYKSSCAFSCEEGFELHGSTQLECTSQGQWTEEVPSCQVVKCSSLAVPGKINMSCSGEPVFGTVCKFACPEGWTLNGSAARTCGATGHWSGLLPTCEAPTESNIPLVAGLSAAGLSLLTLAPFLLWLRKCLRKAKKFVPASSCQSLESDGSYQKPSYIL
smiles,measurement,setting,value
CCNc1nc(Cl)nc(NC(C)(C)C#N)n1,AC50,[1],4.59 µM (active)
same,outcome,[2],inactive
same,outcome,[3],inactive
same,outcome,[4],inactive
same,outcome,[5],inactive
same,outcome,[6],inactive
CC(=NC#N)N(C)Cc1ccc(Cl)nc1,outcome,[2],inactive
same,outcome,[3],inactive
same,outcome,[4],inactive
same,outcome,[5],inactive
same,outcome,[6],inactive
S=C1NCCN1,outcome,[2],inactive
same,outcome,[3],inactive
same,outcome,[4],inactive
same,outcome,[5],inactive
same,outcome,[6],inactive
same,outcome,[7],inactive
same,AC50,[8],3.94 µM (active)
C[N+]1(C)CCCCC1,outcome,[2],inactive
same,outcome,[3],inactive
same,outcome,[4],inactive
same,outcome,[5],inactive
same,outcome,[6],inactive
CCc1cccc(C)c1N(C(=O)CCl)C(C)COC (stereo unspecified),outcome,[2],inactive
same,outcome,[3],inactive
same,outcome,[4],inactive
same,outcome,[5],inactive
same,outcome,[6],inactive
same,outcome,[7],inactive
same,AC50,[9],2.11 µM (active)
Cc1cc(C2CC2)nc(Nc2ccccc2)n1,outcome,[2],inactive
same,AC50,[3],7.66 µM (active)
same,outcome,[4],inactive
same,AC50,[5],34.3 µM (active)
same,AC50,[6],15 µM (active)
CCOP(=S)(OCC)Oc1ccc([N+](=O)[O-])cc1,outcome,[2],inactive
same,outcome,[3],inactive
same,outcome,[4],inactive
same,AC50,[5],32.1 µM (active)
same,outcome,[6],inactive
same,outcome,[7],inactive
same,AC50,[10],3.28 µM (active)
same,AC50,[9],0.99 µM (active)
CNC(=O)ON=C(SC)C(=O)N(C)C,outcome,[2],inactive
same,outcome,[3],inactive
same,outcome,[4],inactive
same,AC50,[5],20 µM (active)
same,outcome,[6],inactive
same,outcome,[7],inactive
CCc1cccc(CC)c1N(COC)C(=O)CCl,outcome,[2],inactive
same,outcome,[3],inactive
same,outcome,[4],inactive
same,AC50,[5],23.6 µM (active)
same,AC50,[6],20 µM (active)
same,AC50,[9],1.58 µM (active)
CCOC(=O)CC(SP(=O)(OC)OC)C(=O)OCC (stereo unspecified),outcome,[2],inactive
same,outcome,[3],inactive
same,outcome,[4],inactive
same,outcome,[5],inactive
same,outcome,[6],inactive
same,outcome,[7],inactive
same,outcome,[8],inactive
same,outcome,[10],inactive
same,AC50,[9],2.49 µM (active)
CCC(CC)Nc1c([N+](=O)[O-])cc(C)c(C)c1[N+](=O)[O-],AC50,[2],29.5 µM (active)
same,AC50,[3],29.2 µM (active)
same,AC50,[4],28.3 µM (active)
same,AC50,[5],28.9 µM (active)
same,AC50,[6],12.3 µM (active)
same,outcome,[7],inactive
C#CCC1=C(C)C(OC(=O)C2C(C=C(C)C)C2(C)C)CC1=O (stereo unspecified),AC50,[2],36.6 µM (active)
same,AC50,[3],32.9 µM (active)
same,AC50,[4],26 µM (active)
same,AC50,[5],34 µM (active)
same,AC50,[6],26.9 µM (active)
CC(C)N(C(=O)SCC(Cl)=C(Cl)Cl)C(C)C,AC50,[2],36.7 µM (active)
same,AC50,[3],36.5 µM (active)
same,AC50,[4],31 µM (active)
same,AC50,[5],38 µM (active)
same,AC50,[6],31.5 µM (active)
CN(C)C(=O)Nc1cccc(C(F)(F)F)c1,outcome,[2],inactive
same,outcome,[3],inactive
same,outcome,[4],inactive
same,outcome,[5],inactive
same,outcome,[6],inactive
CC[C@H](C)[C@H]1O[C@]2(C=C[C@@H]1C)C[C@@H]1C[C@@H](C/C=C(\C)[C@@H](O[C@H]3C[C@H](OC)[C@@H](O[C@H]4C[C@H](OC)[C@@H](NC)[C@H](C)O4)[C@H](C)O3)[C@@H](C)/C=C/C=C3\CO[C@@H]4[C@H](O)C(C)=C[C@@H](C(=O)O1)[C@]34O)O2,AC50,[2],8.62 µM (active)
same,AC50,[3],2.6 µM (active)
same,AC50,[4],2.16 µM (active)
same,AC50,[5],1.69 µM (active)
same,AC50,[6],5.06 µM (active)
same,outcome,[7],inactive
same,AC50,[9],8.42 µM (active)
CCCSP(=O)(OCC)Oc1ccc(Br)cc1Cl (stereo unspecified),AC50,[2],36.5 µM (active)
same,AC50,[3],32.9 µM (active)
same,AC50,[4],26.3 µM (active)
same,AC50,[5],29.3 µM (active)
same,AC50,[6],11.7 µM (active)
same,AC50,[9],11.3 µM (active)
CNc1cnn(-c2cccc(C(F)(F)F)c2)c(=O)c1Cl,outcome,[2],inactive
same,AC50,[3],7.99 µM (active)
same,AC50,[4],10.9 µM (active)
same,outcome,[5],inactive
same,outcome,[6],inactive
same,outcome,[7],inactive
same,AC50,[10],6.11 µM (active)
CCCCOC(=O)c1ccccc1C(=O)O,outcome,[2],inactive
same,outcome,[3],inactive
same,outcome,[4],inactive
same,outcome,[5],inactive
same,outcome,[6],inactive
same,outcome,[7],inactive
